Measured values from PubChem BioAssay (NCI).
Several values for one entry are separate records, joined by “and”; a condition that tells them apart may be missing. Equal entries are not always repeated. The panel holds about 83,000 compounds, 20% with a hit somewhere; the sample as a whole holds those more often.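 Plates (96-well) were seeded with cells, treated with compound at one concentration, and incubated for 48 hours before percent growth was determined.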 Values without a mark were called inactive. Activity calls are given as the source filed them.

Test system: KM12 colon
Test: NCI-60 one-dose screen, 48 h (100 = growth as untreated, 0 = no growth, -100 = all killed)
Settings: 10 µM unless noted
Procedure: Growth inhibition of the KM12 human tumor cell line is measured as a screen for anti-cancer activity. Cells are grown in 96 well plates and exposed to the test compound for 48 hours. Compounds are tested at a single concentration, which is 10^-5 M for most compounds. The reported endpoint is percent growth (GI% or GIPRCNT), where numbers from 0 - 100% represent growth inhibition, and numbers from -100% - 0 represent cell death. For example, a value of 40 represents 60% growth inhibition. A value of 0 means no net growth occurred over the course of the experiment. A value of -40 indicates 40% of cells at the beginning of the experiment died by the end of the experiment. A value of -100 means all cells are dead at the end of the experiment.
NCI-60 Human Tumor Cell Lines Screen was performed using the standard one-dose NCI protocol, which is described in more detail at https://dtp.cancer.gov/discovery_development/nci-60/default.htm.
Compounds with GIPRCNT values below 10 were considered active. Activity score was based on GIPRCNT using the following formula: […]
Score is 0 for GIPRCNT values of 100 or above, 50 for GIPRCNT values of 0, and 100 for GIPRCNT values of -100.

Structure (SMILES) | growth
COc1ccc(-c2cc(-c3cc(OC)c(OC)c(OC)c3)c(C#N)c(=O)n2CCCCC(=O)O)cc1 | 94.6%
CCN(CC)/C([O-])=c1\cccc\c1=C1\N=C(c2ccccc2)N=C1[n+]1ccc(-c2ccccc2)cc1 | 96.3%
COc1ccc2c(c1)CCNC21C(=O)Nc2c(Br)cc(Br)cc21 (stereo not given) | 104%
O=C(CCCOc1ccc(Br)cc1)Nc1ncc(Cc2ccc(F)cc2)s1 | 36.2%
O=C1CCCCN1CCCCC#Cc1cccc(C#Cc2cccnc2)c1 | 73.6%
CCCN1C(=O)/C(=c2\sc3n(c2=O)C2C(NN=3)N(CC)C(=O)N2CC)c2ccccc21 (stereo not given) | 20%
COc1cc(/C=C2\CCC/C(=C\c3cc(CN4CCCC4)c(O)c(OC)c3)C2=O)cc(CN2CCCC2)c1O | 11.9%
CCCCCCCCCCCCCCCCCCn1cc(COc2ccc(C=O)cc2)nn1 | 86.3%
CCCCC#Cc1c(/C=C(\CCCC)SCC)n(C)c(=O)[nH]c1=O | 113%
C=C(C)[C@@H]1CC[C@]2(C(=O)N3CCN(C)CC3)CC[C@]3(C)[C@H](CC[C@@H]4[C@@]5(C)CC(CCCNC(C)=O)(CCCNC(C)=O)[C@H](OC(C)=O)C(C)(C)[C@@H]5CC[C@]43C)[C@@H]12 | 107%
COc1cccc(C2C(C#N)=C(N)Oc3cc(OCCCCCC[P+](c4ccccc4)(c4ccccc4)c4ccccc4)ccc32)c1 (stereo not given) | -77% (active)
Cn1c(=O)c2c(nc(Nc3cc(=O)[nH]c(=O)[nH]3)n2Cc2ccccc2)n(C)c1=O | 5.18% (active)
Cc1ccc(NC(=O)c2sc3nc(C)c(C(=O)c4ccccc4)cc3c2N)cc1 | 76.2%
O=[N+]([O-])c1ccc2[nH]c3nccc(NCc4cccc(Cl)c4)c3c2c1 | 84.7%
COc1cc(F)c(/C=C/c2cc(/C=C/c3cc(OC)c(OC)cc3F)n(-c3cc(F)cc(F)c3)n2)cc1OC | 27.9%
COCCOc1cc2ncnc(N3CCN(S(=O)(=O)c4ccccc4Cl)CC3)c2cc1OCCOC | 69.7%
O=S(=O)(O)c1ccc(N=Nc2ccc(N=Nc3cccc4ccccc34)c(S(=O)(=O)O)c2)cc1 | 104%
O=C(Nc1ccc(F)cc1)c1cc2cc(Nc3nc(-c4ccccc4)nc4ccccc34)ccc2oc1=O | 102%
O=C1c2cc3c(cc2-c2c1c1ccc(Cl)cc1c(=O)n2CCCn1ccnc1)OCO3 | 1.36% (active)
COc1cc2cc(NCc3ccncc3)nc(C)c2cc1OC | 109%

Structure (SMILES) | growth
COc1ccc(Nc2nn3c(SCC(=O)c4ccc(C)cc4)nnc3s2)cc1 | 97.3%
Cc1n(Cc2ccc3ccccc3c2)c(Cl)c(Cl)[n+]1Cc1ccc2ccccc2c1 | 0.454% (active)
Cc1[nH]c(C(=O)Nc2nc3ccc(NC(=O)CCN)cc3s2)c(Cl)c1Cl | 90.3%
N#C/C(=C\c1ccccc1Cl)c1cc2ccccc2[nH]1 | 82.6%
COc1ccc(S(=O)(=O)Nc2cc(Sc3cccc4cccnc34)c(O)c3ccccc23)cc1 | 20.3%
CCCNNC(=O)/C=C/c1ccc(CNCCc2c(C)[nH]c3ccccc23)cc1 | 28.8% [2.5 µM]
CN1CCCc2cc(/C=C3\SC(=S)N(C(Cc4ccc(O)cc4)C(=O)O)C3=O)ccc21 (stereo not given) | 105%
COc1cc(/C=C/C(=O)c2ccc(NC(=O)CSc3nnc(-c4cc(-c5ccccc5)nc5ccccc45)n3-c3ccccc3)cc2)cc(OC)c1OC | 63.5%
N=C(N)c1ccc(-c2ccc(-c3ccc(F)cc3)s2)nc1 | 18.7%
O=C(O)C1C2CCC1C(O)C2 (stereo not given) | 107% and 98.7%
Cc1ccc(S(=O)(=O)OC[C@@]2(C)CC[C@]3(C)CC[C@]4(C)C(=C3C2)C=C[C@@H]2[C@@]3(C)CCCNC(C)(C)[C@@H]3CC[C@]24C)cc1 | -75.8% (active)
O=C(Nc1ccc2ncsc2c1)c1csc(Nc2ccc3[nH]ncc3c2)n1 | 30.9%
Nc1nc(Cl)nc2c1ncn2C1OC(CO)C(O)C1O (stereo not given) | 60.1% and 86.2%
CC[C@H](C)[C@H](NC(=O)[C@@H](N)CCC(N)=O)C(=O)N[C@@H](Cc1ccc(O)cc1)C(=O)N[C@@H](CCCCN)C(=O)N[C@@H](CCCCN)C(=O)N[C@@H](Cc1ccc(O)cc1)C(=O)N[C@@H](CCCNC(=N)N)C(=O)N[C@H](C(=O)N[C@@H](Cc1c[nH]c2ccccc12)C(=O)N[C@@H](Cc1ccc(O)cc1)C(=O)N[C@@H](CCCNC(=N)N)C(=O)N[C@@H](CCCCN)C(=O)N[C@@H](C)C(=O)N[C@@H](Cc1c[nH]c2ccccc12)C(=O)N[C@@H](CCCCN)C(=O)N[C@H](C(=O)N[C@@H](CC(C)C)C(=O)NCC(=O)N[C@@H](CCCCN)C(=O)N[C@H](C(N)=O)C(C)C)C(C)C)[C@@H](C)O | -33% (active)
COc1c(NC=O)c2c(c([N+](=O)[O-])c1OC)C(=O)OC2 | 109% and 102%
CCOC(=O)n1cc(-c2nonc2-c2cn(C)c3ccc(OC)cc23)c2cc(F)ccc21 | 77.7%
Nc1nc(Nc2cccnc2)sc1C(=O)c1ccccc1F | 5.5% (active)
COc1cc(CNC(=O)CCCC/C=C/C(C)C)ccc1OCc1cn(-c2ccc([N+](=O)[O-])cc2)nn1 | 90%
C=C1CCC2C3(C)COC(c4ccc(NC(C)=O)cc4)OC3CCC2(C)C1C/C=C1/C(=O)OCC1O (stereo not given) | 51.7%
CCCCC1COc2cccc3c2N1C=C/C3=C\C(=O)N(C)c1cccc(Cl)c1 (stereo not given) | 105%
